The target in assay [1] is T1, Ephrin type-B receptor 2 (Homo sapiens) (UniProt P29323).
T1 sequence (whole entry): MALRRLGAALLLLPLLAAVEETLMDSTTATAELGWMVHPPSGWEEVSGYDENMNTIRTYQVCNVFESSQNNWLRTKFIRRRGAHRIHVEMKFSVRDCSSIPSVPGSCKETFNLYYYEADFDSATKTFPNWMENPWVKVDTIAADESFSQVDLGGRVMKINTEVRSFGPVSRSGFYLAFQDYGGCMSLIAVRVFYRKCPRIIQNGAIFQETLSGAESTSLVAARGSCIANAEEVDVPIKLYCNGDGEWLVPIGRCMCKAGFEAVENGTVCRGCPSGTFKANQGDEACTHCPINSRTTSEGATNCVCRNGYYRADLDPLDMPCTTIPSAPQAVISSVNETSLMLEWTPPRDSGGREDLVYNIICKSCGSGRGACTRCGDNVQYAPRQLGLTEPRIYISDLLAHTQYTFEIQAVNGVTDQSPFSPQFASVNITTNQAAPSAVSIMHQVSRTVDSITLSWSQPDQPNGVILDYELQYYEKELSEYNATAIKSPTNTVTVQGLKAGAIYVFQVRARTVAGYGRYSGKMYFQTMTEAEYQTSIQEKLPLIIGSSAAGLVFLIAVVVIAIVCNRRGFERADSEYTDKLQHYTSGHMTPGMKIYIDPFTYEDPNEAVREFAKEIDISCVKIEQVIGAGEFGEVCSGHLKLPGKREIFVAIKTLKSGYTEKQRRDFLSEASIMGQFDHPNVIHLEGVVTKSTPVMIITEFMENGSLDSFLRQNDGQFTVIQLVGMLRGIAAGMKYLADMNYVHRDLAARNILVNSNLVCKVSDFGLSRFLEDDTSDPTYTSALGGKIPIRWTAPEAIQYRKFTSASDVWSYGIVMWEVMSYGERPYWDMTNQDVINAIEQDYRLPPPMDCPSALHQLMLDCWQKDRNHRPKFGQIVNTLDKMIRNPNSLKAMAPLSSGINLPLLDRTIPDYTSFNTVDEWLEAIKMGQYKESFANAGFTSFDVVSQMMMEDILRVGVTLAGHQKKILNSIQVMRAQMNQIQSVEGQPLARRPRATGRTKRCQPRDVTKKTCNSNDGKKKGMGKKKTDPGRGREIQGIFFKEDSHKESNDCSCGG
The note with it: at 1 µM.

Assay [2] deals with T2, Ephrin type-B receptor 3 (Homo sapiens) (UniProt P54753).
T2 sequence (whole entry): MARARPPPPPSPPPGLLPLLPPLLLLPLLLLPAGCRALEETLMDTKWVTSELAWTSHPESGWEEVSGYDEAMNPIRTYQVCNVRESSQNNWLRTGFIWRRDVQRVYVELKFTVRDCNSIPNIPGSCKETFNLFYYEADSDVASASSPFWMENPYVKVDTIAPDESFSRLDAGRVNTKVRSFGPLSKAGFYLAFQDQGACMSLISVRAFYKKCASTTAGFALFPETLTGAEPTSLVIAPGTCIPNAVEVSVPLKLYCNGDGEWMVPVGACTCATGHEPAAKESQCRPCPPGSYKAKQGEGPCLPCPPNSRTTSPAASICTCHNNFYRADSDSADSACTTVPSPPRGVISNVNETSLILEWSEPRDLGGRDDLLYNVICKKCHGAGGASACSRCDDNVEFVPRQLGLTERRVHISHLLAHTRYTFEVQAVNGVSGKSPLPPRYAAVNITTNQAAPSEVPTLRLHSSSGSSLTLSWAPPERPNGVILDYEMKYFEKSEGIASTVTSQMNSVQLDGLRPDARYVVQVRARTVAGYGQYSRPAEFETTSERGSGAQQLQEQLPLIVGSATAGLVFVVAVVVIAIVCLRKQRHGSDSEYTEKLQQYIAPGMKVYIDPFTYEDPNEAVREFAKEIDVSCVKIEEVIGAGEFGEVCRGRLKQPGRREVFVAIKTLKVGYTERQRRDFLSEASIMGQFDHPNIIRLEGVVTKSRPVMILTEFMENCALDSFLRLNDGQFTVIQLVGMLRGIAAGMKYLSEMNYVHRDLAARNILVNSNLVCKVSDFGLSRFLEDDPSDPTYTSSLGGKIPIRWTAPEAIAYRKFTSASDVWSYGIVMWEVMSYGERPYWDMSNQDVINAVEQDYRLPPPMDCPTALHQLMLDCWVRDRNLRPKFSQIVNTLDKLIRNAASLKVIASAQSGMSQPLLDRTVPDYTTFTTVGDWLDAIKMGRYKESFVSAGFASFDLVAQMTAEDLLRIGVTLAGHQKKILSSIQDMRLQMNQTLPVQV
The note with it: at 0.1 µM.

The target in assay [3] is T2, Ephrin type-B receptor 3 (Homo sapiens). The note with it: at 1 µM.
The target in assay [4] is T3, Ephrin type-B receptor 4 (Homo sapiens) (UniProt P54760).
T3 sequence (whole entry): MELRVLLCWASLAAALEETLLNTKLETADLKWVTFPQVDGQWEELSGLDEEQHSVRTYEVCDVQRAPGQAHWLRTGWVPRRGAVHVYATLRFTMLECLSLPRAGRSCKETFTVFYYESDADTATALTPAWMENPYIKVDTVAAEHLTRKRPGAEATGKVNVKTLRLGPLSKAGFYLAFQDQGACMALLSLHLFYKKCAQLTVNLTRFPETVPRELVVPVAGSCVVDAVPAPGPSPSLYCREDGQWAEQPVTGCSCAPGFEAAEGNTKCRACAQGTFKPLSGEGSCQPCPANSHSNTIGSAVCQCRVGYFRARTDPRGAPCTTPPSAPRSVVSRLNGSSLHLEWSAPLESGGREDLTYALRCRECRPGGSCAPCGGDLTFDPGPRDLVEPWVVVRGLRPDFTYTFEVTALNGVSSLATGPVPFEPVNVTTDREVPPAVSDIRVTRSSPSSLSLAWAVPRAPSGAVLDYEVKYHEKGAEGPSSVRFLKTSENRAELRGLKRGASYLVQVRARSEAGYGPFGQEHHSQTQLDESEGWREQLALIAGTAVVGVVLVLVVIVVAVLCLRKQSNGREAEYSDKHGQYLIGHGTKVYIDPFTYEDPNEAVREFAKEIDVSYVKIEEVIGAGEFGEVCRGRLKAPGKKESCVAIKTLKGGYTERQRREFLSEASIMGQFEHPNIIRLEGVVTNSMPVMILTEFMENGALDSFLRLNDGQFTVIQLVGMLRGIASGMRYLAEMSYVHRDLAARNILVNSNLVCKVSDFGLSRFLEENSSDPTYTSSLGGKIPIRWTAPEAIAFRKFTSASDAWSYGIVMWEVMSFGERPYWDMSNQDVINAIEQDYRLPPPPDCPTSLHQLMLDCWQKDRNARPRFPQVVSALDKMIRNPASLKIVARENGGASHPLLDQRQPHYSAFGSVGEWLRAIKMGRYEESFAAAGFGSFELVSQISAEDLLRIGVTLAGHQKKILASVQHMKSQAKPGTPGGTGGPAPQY
The note with it: at 0.1 µM.

Assay [5] concerns the target T3, Ephrin type-B receptor 4 (Homo sapiens). The note with it: at 1 µM.
Assay [6] has as its target Receptor tyrosine-protein kinase erbB-2 (Homo sapiens) (UniProt P04626). The note with it: at 0.1 µM.
The target is the same in assay [7]. The note with it: at 1 µM.
Assay [8] concerns the target Receptor tyrosine-protein kinase erbB-4 (Homo sapiens) (UniProt Q15303). The note with it: at 0.1 µM.
Assay [9] shares this target. The note with it: at 1 µM.
Assay [10] addresses Tyrosine-protein kinase Fer (Homo sapiens) (UniProt P16591). The note with it: at 0.1 µM.
Assay [11] has the same target. The note with it: at 1 µM.
Assay [12] deals with Tyrosine-protein kinase Fes/Fps (Homo sapiens) (UniProt P07332). The note with it: at 0.1 µM.
Assay [13] has the same target. The note with it: at 1 µM.
Assay [14] addresses Fibroblast growth factor receptor 1 (Homo sapiens) (UniProt P11362). The note with it: at 0.1 µM.
For assay [15] the target is unchanged. The note with it: at 1 µM.
Assay [16] concerns the target Fibroblast growth factor receptor 2 (Homo sapiens) (UniProt P21802). The note with it: at 0.1 µM.
Assay [17] shares this target. The note with it: at 1 µM.
Assay [18] addresses Fibroblast growth factor receptor 3 (Homo sapiens) (UniProt P22607). The note with it: at 0.1 µM.
Assay [19] has the same target. The note with it: at 1 µM.
For assay [20], the target named is Fibroblast growth factor receptor 4 (Homo sapiens) (UniProt P22455). The note with it: at 0.1 µM.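 Note: values are mean percent inhibition of FGFR4.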
Sequence of Fibroblast growth factor receptor 4 (Homo sapiens) (P22455 22-802 limits assumed): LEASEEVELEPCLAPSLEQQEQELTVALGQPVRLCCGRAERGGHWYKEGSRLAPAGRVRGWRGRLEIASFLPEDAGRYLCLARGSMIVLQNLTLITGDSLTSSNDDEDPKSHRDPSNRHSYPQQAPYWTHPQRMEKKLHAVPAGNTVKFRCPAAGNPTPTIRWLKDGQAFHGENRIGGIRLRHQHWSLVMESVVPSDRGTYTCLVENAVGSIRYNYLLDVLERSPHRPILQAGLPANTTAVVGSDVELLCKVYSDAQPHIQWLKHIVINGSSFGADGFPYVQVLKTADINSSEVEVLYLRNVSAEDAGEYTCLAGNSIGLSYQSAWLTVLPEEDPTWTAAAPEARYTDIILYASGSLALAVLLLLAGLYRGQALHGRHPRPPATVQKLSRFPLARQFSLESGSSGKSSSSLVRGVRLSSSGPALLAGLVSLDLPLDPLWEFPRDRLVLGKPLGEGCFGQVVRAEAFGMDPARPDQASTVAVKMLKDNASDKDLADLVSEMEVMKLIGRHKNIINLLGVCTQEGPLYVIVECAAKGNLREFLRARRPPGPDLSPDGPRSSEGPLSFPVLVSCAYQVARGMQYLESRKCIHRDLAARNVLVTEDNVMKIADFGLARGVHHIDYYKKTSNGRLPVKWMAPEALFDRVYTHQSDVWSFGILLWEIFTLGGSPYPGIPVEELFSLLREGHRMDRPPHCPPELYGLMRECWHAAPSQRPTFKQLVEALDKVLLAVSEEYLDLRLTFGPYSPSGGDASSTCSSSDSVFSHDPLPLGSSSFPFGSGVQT

Molecules are shown by their SMILES.

Sequence of Fibroblast growth factor receptor 1 (Homo sapiens) (P11362 22-822 limits assumed): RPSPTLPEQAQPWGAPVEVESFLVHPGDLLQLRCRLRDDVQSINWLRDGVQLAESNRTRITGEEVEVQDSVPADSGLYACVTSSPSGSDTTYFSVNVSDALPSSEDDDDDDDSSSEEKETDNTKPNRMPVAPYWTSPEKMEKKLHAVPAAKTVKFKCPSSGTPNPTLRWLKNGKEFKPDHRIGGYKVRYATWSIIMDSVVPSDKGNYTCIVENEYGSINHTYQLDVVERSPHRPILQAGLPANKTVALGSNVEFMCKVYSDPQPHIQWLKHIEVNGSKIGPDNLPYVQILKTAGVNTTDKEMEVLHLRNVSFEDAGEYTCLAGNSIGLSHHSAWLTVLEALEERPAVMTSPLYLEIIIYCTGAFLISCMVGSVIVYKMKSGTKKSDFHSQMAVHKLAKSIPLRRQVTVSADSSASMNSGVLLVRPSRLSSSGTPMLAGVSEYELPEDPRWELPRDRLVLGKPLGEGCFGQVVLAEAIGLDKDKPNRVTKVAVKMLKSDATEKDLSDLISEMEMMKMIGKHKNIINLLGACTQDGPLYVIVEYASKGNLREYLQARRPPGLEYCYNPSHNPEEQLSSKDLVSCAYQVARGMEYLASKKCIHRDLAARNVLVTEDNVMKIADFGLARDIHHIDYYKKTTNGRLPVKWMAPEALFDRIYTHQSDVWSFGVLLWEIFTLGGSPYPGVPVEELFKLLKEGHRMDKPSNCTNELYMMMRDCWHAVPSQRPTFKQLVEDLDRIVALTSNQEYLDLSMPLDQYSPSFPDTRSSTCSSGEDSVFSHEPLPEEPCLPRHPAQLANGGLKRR
Sequence of Receptor tyrosine-protein kinase erbB-4 (Homo sapiens) (Q15303 whole entry): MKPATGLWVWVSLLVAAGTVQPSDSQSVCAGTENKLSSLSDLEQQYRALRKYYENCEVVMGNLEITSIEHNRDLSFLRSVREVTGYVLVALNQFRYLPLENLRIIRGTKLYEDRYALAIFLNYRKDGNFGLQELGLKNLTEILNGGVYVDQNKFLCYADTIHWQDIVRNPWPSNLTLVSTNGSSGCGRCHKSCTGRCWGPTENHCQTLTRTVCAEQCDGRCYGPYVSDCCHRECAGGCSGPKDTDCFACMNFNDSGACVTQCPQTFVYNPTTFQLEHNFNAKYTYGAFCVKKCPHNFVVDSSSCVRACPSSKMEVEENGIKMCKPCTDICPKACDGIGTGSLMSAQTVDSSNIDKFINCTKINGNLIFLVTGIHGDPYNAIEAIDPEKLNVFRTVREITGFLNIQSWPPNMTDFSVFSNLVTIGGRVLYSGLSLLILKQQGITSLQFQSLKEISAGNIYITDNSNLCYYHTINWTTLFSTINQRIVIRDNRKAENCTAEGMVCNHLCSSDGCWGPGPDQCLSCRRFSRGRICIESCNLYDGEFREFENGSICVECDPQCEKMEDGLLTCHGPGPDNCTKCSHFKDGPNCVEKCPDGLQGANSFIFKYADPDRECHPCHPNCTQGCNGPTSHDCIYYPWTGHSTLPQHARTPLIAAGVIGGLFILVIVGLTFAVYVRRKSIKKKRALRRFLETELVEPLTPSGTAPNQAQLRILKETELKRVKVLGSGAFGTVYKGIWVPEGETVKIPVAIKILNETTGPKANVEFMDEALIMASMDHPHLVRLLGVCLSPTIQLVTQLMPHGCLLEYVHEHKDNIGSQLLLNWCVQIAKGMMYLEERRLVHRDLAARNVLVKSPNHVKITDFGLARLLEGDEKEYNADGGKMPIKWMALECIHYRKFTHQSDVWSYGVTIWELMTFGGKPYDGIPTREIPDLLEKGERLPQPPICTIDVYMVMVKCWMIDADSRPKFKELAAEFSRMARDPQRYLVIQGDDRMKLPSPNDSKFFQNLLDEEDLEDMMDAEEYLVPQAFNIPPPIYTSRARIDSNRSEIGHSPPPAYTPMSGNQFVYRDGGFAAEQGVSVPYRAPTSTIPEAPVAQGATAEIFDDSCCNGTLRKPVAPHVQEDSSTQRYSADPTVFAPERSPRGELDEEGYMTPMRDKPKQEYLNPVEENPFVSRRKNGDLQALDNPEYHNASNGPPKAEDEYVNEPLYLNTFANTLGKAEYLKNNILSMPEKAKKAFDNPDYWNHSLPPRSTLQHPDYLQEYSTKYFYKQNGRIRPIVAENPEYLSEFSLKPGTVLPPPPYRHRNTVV
Sequence of Fibroblast growth factor receptor 2 (Homo sapiens) (P21802 22-821 limits assumed): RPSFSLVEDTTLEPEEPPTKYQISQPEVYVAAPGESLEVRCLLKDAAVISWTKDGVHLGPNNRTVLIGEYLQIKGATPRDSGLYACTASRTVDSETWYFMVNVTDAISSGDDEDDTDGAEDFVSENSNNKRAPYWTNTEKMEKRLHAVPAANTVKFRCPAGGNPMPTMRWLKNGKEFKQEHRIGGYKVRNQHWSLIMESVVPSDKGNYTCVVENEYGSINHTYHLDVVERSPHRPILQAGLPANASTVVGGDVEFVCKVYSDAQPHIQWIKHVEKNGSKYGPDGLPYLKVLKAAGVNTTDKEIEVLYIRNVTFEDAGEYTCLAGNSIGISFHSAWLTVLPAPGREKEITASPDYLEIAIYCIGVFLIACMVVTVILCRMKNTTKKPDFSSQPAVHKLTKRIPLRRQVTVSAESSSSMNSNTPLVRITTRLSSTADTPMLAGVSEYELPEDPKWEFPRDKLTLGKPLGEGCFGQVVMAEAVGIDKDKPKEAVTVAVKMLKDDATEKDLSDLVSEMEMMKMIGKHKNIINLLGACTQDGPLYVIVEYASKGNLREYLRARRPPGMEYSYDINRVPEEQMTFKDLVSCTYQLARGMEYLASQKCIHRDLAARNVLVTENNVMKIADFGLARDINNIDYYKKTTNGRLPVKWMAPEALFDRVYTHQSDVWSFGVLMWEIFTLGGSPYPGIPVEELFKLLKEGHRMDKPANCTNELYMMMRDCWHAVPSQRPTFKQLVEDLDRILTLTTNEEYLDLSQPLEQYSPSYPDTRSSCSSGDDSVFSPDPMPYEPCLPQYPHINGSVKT
Sequence of Tyrosine-protein kinase Fer (Homo sapiens) (P16591 whole entry, looked up): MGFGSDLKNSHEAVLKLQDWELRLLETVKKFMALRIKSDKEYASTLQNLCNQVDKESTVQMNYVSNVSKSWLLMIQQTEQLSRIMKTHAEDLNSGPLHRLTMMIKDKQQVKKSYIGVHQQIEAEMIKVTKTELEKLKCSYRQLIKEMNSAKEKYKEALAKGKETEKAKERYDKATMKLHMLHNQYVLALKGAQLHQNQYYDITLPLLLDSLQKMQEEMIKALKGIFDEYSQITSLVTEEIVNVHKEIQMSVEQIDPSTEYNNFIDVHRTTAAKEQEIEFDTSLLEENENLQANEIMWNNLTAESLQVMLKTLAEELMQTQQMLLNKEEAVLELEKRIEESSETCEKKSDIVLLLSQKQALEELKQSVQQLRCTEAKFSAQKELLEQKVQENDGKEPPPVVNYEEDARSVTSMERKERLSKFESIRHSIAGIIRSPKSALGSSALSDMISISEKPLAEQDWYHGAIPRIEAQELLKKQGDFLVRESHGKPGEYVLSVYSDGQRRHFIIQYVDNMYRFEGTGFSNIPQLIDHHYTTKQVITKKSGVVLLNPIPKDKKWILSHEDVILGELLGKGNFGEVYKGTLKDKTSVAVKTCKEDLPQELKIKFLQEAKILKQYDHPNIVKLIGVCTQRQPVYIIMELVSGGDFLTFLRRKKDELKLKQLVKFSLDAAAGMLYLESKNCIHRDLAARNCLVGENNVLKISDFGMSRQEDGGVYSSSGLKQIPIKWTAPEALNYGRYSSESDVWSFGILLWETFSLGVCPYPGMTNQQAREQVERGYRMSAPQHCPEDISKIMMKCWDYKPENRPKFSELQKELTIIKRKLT

What is called inhibition is the drop in the measured response relative to a control, in per cent. On to `CCCN1CCC(c2ccc(Nc3nc(Nc4cc(F)ccc4C(N)=O)c4cc[nH]c4n3)c(OC)c2)CC1`, for which the inhibition came to 8.57% in assay [1]; 7.06% in [2]; 2.33% in assay [3]; 3.08% in assay [4]; 2.91% in assay [5]; 5.68% in [6]. The inhibition in assay [7] was determined as 12.9%; in assay [8], 34.8%; in [9] it was 76.3%; in assay [10], 77%; in [11], 82.4%; in assay [12] it was 62.5%. For the same molecule, the inhibition in assay [13] was 80.5%; in assay [14], 2.31%; in [15], 2.41%; in assay [16] it was 3.25%; in [17], 6.48%; in assay [18] it was 3.99%. Besides, the inhibition in assay [19] was 1.74%; in [20], -5.38%.

As to `CS(=O)(=O)CCNCc1ccc(-c2ccc3ncnc(Nc4ccc(OCc5ccccc5)c(C(F)(F)F)c4)c3c2)o1`, the inhibition in [1] was 5.29%; in [2] it was 2.9%; in assay [3] it was 3.77%; in [4] it was 3.21%; in assay [5] it was 3.55%; in [6] it was -0.56%. The inhibition turned out to be 10.4% in assay [7]; 9.71% in assay [8]; 33.4% in [9]; 4.03% in assay [10]; 1.94% in assay [11]; 3.29% in assay [12]. Moreover, the inhibition came to 3.27% in [13]; 1.07% in assay [14]; 5.49% in [15]; 3.74% in assay [16]; 6.37% in [17]; 4.77% in assay [18]. The figures for the inhibition in [19] and in assay [20] were 5.71% and 2.52%, respectively.

`COc1ccc(CNC(=O)c2ccc(-c3cc(-c4nnc(C)o4)ccc3C)cc2)cc1`: the inhibition in assay [1] was 10.6%; in [2], -0.7%; in [3] it was 0.39%; in assay [4] it was 1.69%; in [5], -0.88%; in assay [6], 3.57%. Moreover, the inhibition in assay [7] came to 10.7%; in assay [8] it was 2.27%; in assay [9], 7.19%; in assay [10], 2.8%; in assay [11] it was 4.77%; in assay [12] it was 1.89%. Also, the inhibition is 2.09% in [13]; 3.05% in [14]; 2.33% in assay [15]; 3.51% in assay [16]; 5.88% in assay [17]; 2.91% in assay [18]. The inhibition is 5.29% in assay [19] and 3.34% in [20].

As to `COC(=O)c1sc(-n2cnc3cc(OC)c(OC)cc32)cc1OCc1ccccc1C(F)(F)F`, the inhibition in assay [1] was 10.3%; in assay [2] it was 7.34%; in assay [3] it was 6.47%; in assay [4] it was 2.86%; in [5] it was 3.16%; in assay [6], 3.29%. Besides, the inhibition in [7] is -2.49%; in [8], 8.62%; in [9] it was 11%; in assay [10], 1.07%; in assay [11], 4.19%; in assay [12], 3.47%. Moreover, the inhibition in [13] was determined as 3.74%; in [14] it was 3.22%; in [15], 12.9%; in assay [16] it was 3.5%; in assay [17] it was 23%; in [18], 6.13%. For the same molecule, the figures for the inhibition in [19] and in assay [20] were 13.9% and -3.87%, respectively.

Regarding `CCn1c(-c2nonc2N)nc2c(C#CC(C)(C)O)nc(OC[C@H](N)c3ccccc3)cc21`, the inhibition was found to be 0.23% in [1]; 0.72% in [2]; 1.06% in [3]; 1.68% in assay [4]; 1.24% in assay [5]; 0.79% in assay [6]. The inhibition turned out to be 3.43% in assay [7]; 6.48% in assay [8]; 28.9% in assay [9]; 2.98% in assay [10]; 7.41% in assay [11]; 4.38% in assay [12]. Moreover, the inhibition turned out to be 7.88% in [13]; 4.14% in [14]; 2.91% in assay [15]; 4.95% in assay [16]; 4.18% in assay [17]; 9.04% in assay [18]. Also, the inhibition in assay [19] stood at 3.32%; in assay [20], 3.89%.

The values are drawn from ChEMBL document CHEMBL1961873, “Compounds: GSK PKIS; Assays: Nanosyn kinase panel” (2012).
